In all, about 2,700 sequences were measured (“arbitrary fluorescence units”: median about 4,100, highest 2% from about 54,000 on). The list comes from a sample in which the highest values are over-represented; it also holds similar and randomly drawn sequences.

The target of this test is T1, ETS1 (UniProt P14921).
T1 sequence: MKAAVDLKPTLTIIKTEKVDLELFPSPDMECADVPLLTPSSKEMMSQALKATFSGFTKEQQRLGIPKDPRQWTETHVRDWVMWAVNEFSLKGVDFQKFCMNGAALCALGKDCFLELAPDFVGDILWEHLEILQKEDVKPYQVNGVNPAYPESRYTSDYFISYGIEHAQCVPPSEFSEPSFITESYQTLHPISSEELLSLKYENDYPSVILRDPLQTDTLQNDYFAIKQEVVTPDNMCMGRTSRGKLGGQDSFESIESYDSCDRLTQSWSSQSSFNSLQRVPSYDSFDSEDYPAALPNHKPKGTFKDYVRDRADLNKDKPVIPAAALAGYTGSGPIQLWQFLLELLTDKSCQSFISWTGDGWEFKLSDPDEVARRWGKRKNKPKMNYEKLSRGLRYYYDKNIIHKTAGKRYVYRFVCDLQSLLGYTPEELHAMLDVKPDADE
The experiment in a line: ETS1 binding intensity (PBM fluorescence) (arbitrary fluorescence units); higher = stronger binding. The following applies: ETS1 concentration 10 nM. The protocol: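 gcPBM on wild-type 36-bp genomic probes with two neighbouring ETS1 sites (4-24 bp apart). Recombinant human ETS1 (10 nM) was detected with anti-ETS1 antibody fluorescence. Values are medians over 3 replicate spots. The probes sit in constant array flanks that are not printed.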
In turn, CGGGACCGGAAGTGACGCAGAGAAGTTTCCGGGACT registered an ETS1 binding intensity of 56800.
GCGCTTCCGGGACGCAGGAGGCATCTGCATCCGGGG had an ETS1 binding intensity of 29000.
The same measure for GGGTGCTTCCGGGGCAGCGCGCGCCACTTCCGACCT: 33500.
TGCCCTGCCTGCTTCCTCCCTTCCTTTCAACCCCAA registered an ETS1 binding intensity of 2350.
The same measure for ACAGCTTCCGGTTTTGCAAGACAATGCTTCCTTCTC: 87800; for CCTCCCGGAAGCCGCTGGCCCGCGCCGGAAAAGGTG: 7300.
CGCTGAACTTCCCGAGCTCGGGGTGGGATGTGGCCG had an ETS1 binding intensity of 734.
CTCTAGGTCTAACATCCCTCGGAAGTTCGTGCAGCG displayed an ETS1 binding intensity of 175.
Take CTCTGTGACTTCCTGGAGACTCACTTCCTAGATGAG: the ETS1 binding intensity stood at 11300.
The same measure for CGGGAGCAGCGGAAGTCATTAACATCCGCGGTTGTG: 12500; for CGCCGCATCCGGTAGCGAGAGTTCAACTTCCTGACT: 56600; for AGAAACGGAAAGAAAGTGACCCCTCCCTTCCTTTCA: 175.
The same measure for CGCCGGAAGTGGTCGCGGGTCGTTCTGCTTCCTGCC: 18000; for CACCCATTTTCACTTCCGCTTCCGGTTGTCACAGGC: 26500; for TATGTATTTCCTTATTGCAAAGGGCGGAAACGTGTA: 3980.
Then TGCGCCCCGTGCTTCCTGCCATCCTGTGCTCTCTGC, with 9740; and TTCACCCCACCACTTCCTCATCCTGATCTCAGCTCA, with 2880.
GAGGCGGGACTTCCTACAGCACTTCCGGCCAGAGCC came in with an ETS1 binding intensity of 26500.
Then GCCGCGGCGGAAGAGGCTCGGGGAGGAAGTTATTTG, with 1880.
The sequence CGCGCCGGGTGTTTCCGCTACTTCCCTGCGGCGGGG came in with an ETS1 binding intensity of 7930.
Then CAGCACGACTTCCTGGAGCGGGCCGGAAGTGACAAC, with 21000; and GCCGGAGACTAGCTTCCGCTTCCGGTGTGAGCGGCC, with 26200.
AGGAGGAATGGCAGGAAGAGGAAGTGAAACCGACAA displayed an ETS1 binding intensity of 1690.
Then GACAGGAAGGCTACAGGCTGCCTGTGGCTTCCGTGT, with 386.
Then TCGGCCACTTCCGGCGCGCGGGGCGGAAAGCGGGCG, with 75800.
Sequence ACCGCCCGGAAGTGACGCGCCCGCGCATCCGGCCAC had an ETS1 binding intensity of 19800.
Then GCCGCCGCGTACTTCCGGCCGGAAGAAAGGGCGGGC, with 65400; and GGGTGCGGAAACGCGGCAGCCGCGGCCGGATGCTGC, with 2710.
For the sequence CCAAGCTGGTTTCCTCTCCGGTTTCCTCCGGGGTGG, the ETS1 binding intensity was 3800.
Then TATTCAAAGCCCACTTCCTTCCTGTAGCATTCATTC, with 6220; and GGCTCACTTCCGGCCTCAGAGCCGCTTCCGGCGCGC, with 71400; and AGCACTTCCTCAATTTCTGGCTCTACAGGATATTTC, with 16100.
In the case of GACAGTTTCCTCTTTCACACTAGAATATCCTGTTGT, the ETS1 binding intensity stood at 10900.
The same measure for TGTAGGAGCTTCCTTGCAGCCTCAGGATGCCGAATT: 517; for CAAACACATCCTGTTTGCACTTGACTTCCTGTTTTG: 37400; for GGGGACCGGAAGCCAGCGGCAACAACTTCCGGCGGG: 23100.
The same measure for GCACCAAGGGAAGTGGTTAAAACAGGAAGACCCGCT: 919.
TTTTATTTCCGGTTCTGAGGACGCCGCGGAAGCGGG displayed an ETS1 binding intensity of 78400.
Then GTTACTTCCTCTCCCCAGGTCTCTCGGTTTCCTCAT, with 23600.
Take ACTGCCTTCCTGGCCTGGTGGTGAGAGGAAGTCGGG: the ETS1 binding intensity came to 2260.
The same measure for TCCGCGTCCCCACATCCTCCGGATGCCCAGCGGTTG: 1980.
The same measure for CGGGCACTTCCGGCGCGAACCGCTACTTCCGGTGCG: 95900.
The same measure for TTTCTGTCCGTTTCCGACAAACTTCCCGCGCTCTTC: 2630; for CGGCGGCTGCCGGAAAGCCACTTCCGGCCTGCTCCA: 25400.
TGGTAACAGGCATTTCCGGTTTCCGGCCGGCTCCCT: the ETS1 binding intensity amounted to 61800.
The same measure for GGGAGGCGGAAAGGGGCGGGACCACTTCCGGCCTAG: 22100; for ATCTCACCTTCCTGGTGTCTGGGCTTCCGCAGCTTC: 662; for CCCCACATCCGGTGCGGCGACGCCACTTCCGCCCAC: 78100.
Then CCCGGAGTTCCGCGCGGCGCCAGCCCTTCCGCCACG, with 375; and GGTGCTCACGGATGCTACGCTTGTTCCTGTCTCCTC, with 370; and CATTTACCACTTCCTGAGGTCATTTCCTGTTTTCTT, with 25800.
Take GGAAAGACGGCAGGAAATGGGGAAGTGGGAGGGAGA: the ETS1 binding intensity was 6220.
The same measure for GCCCTTCCGGTTATTTCCCTTCCTGTTTGTCTGCCT: 48700; for TCAGTGGGCGGAAGAGGTGGCCCCGGATGCTGCGGC: 1430.
Then GACGGACACCCGTTTCCGCTTCCGGGTCACGCTTCT, with 20900; and CCTGAGTTTCCTTGTCTGGAGCTGCAGGATATTTGT, with 800; and GCCCCACTTCCCTCCCGCGGTCACACTTCCGGCGGC, with 12500.
The same measure for GCGTTACTTCCGGCGCGCGGCGGGCGGAAGTCCGGG: 69700; for GGCTGGGGCGGATGCCGGGGCTGTTCCGGGCCCTCC: 1230.
Take CTGCTACAGGAAATCGCTTGTTATTTCCTGTAATGC: the ETS1 binding intensity is 10900.
The same measure for GCACCGGAAGTGACCGCCTCGCGGCTGCTTCCTCTC: 57700.
In turn, GGGGCCACTTCCCGGGGCCAGGCAGGAAGCCCGCCC came in with an ETS1 binding intensity of 3870.
In turn, CCTACAATTCCTGTTTTGGAGACCGCTTCCGGCAGC showed an ETS1 binding intensity of 3700.

Source of the values: the supplement of paper PMC10681739.
